Results published in PubChem BioAssay (NCI).
This is part of a sample that, as a whole, favours compounds with a hit. Of some 83,000 tested, about 20% had one in any assay.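 Step 1: grow cells in 96-well plates. Step 2: add test compound at a single concentration. Step 3: incubate 48 h. Step 4: record percent growth.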 The source made the active and inactive calls. The calls were made as follows: active = growth percent below 10; inactive = the rest.

Columns and labels:
Test in all cases: NCI-60 one-dose screen, 48 h (100 = growth as untreated, 0 = no growth, -100 = all killed)
Conditions in all cases: 10 µM unless noted
NCI-H23 lung = tested on: NCI-H23 lung
NCI-H226 lung = tested on: NCI-H226 lung
NCI-H322M lung = tested on: NCI-H322M lung
HOP-62 NSCLC = tested on: HOP-62 NSCLC
NCI-H460 lung = tested on: NCI-H460 lung
HOP-92 NSCLC = tested on: HOP-92 NSCLC
NCI-H522 lung = tested on: NCI-H522 lung
A549/ATCC NSCLC = tested on: A549/ATCC NSCLC
786-0 renal = tested on: 786-0 renal
COLO 205 colon = tested on: COLO 205 colon

Measured: growth

COc1cc(C2CC(c3cc(OC)c(OC)c(OC)c3)=NN2C(C)=O)ccc1OCc1ccccc1 (stereo not given)
inactive: NCI-H23 lung 47.2% | NCI-H226 lung 28% | NCI-H322M lung 59.8% | HOP-62 NSCLC 70.2% | NCI-H460 lung 24.3% | NCI-H522 lung 26.8% | A549/ATCC NSCLC 31.8% | 786-0 renal 34% | COLO 205 colon 10.9%
active: HOP-92 NSCLC -4.8%

Cc1cc2c(cc1Cl)C(=O)/C(=C/c1ccccc1)O2
inactive: NCI-H226 lung 14.6% | NCI-H322M lung 73.5% | HOP-62 NSCLC 21.8% | NCI-H460 lung 24.6% | HOP-92 NSCLC 44.4% | COLO 205 colon 32.7%
active: NCI-H23 lung 0.835% | NCI-H522 lung -75% | A549/ATCC NSCLC -59.7% | 786-0 renal -38.5%

CCCCSc1nc(NCCc2c[nH]c3ccccc23)c(C#N)c(-c2ccccc2)n1
active: HOP-92 NSCLC -1.67%
inactive: NCI-H23 lung 15.8% | NCI-H226 lung 44.6% | NCI-H322M lung 83.8% | HOP-62 NSCLC 39.7% | NCI-H460 lung 14.5% | NCI-H522 lung 47.4% | A549/ATCC NSCLC 39.1% | 786-0 renal 10.6% | COLO 205 colon 24.8%

N#Cc1c(-c2ccc(Cl)cc2)nc2n[nH]c(-c3ccc(Cl)cc3)c2c1-c1ccc(C(F)(F)F)cc1
inactive: NCI-H322M lung 10.2%
active: NCI-H23 lung -13.5% | NCI-H226 lung -30.7% | HOP-62 NSCLC -24.2% | NCI-H460 lung -49.1% | HOP-92 NSCLC -25.9% | NCI-H522 lung -14.8% | A549/ATCC NSCLC 6.82% | 786-0 renal -3.14% | COLO 205 colon -88.5%

CCN(CC)c1ccnc(CNCCSC(c2ccccc2)(c2ccccc2)c2ccc(C)cc2)c1
active: NCI-H23 lung -78.7% | NCI-H226 lung -73.3% | NCI-H322M lung -10.4% | HOP-62 NSCLC -89.5% | NCI-H460 lung -79.6% | HOP-92 NSCLC -83.9% | NCI-H522 lung -80.3% | A549/ATCC NSCLC -86.8% | 786-0 renal -93.1% | COLO 205 colon -76.6%

CC(C)CSc1nc(NCCc2c[nH]c3ccccc23)c(C#N)c(-c2ccccc2)n1
inactive: NCI-H23 lung 76.6% | NCI-H226 lung 51.3% | NCI-H322M lung 80.7% | HOP-62 NSCLC 68.8% | NCI-H460 lung 12.5% | HOP-92 NSCLC 61.7% | NCI-H522 lung 67.6% | A549/ATCC NSCLC 66.9% | 786-0 renal 47.1% | COLO 205 colon 50.2%

O=C(O)c1ccc(-c2ccc(/C=N/NC(=O)c3[nH]c4ccc(Br)cc4c3-c3ccccc3)o2)cc1
active: HOP-62 NSCLC 9.47% | NCI-H460 lung 7.72% | HOP-92 NSCLC -8.72% | NCI-H522 lung -33.8%
inactive: NCI-H23 lung 18.3% | NCI-H226 lung 44.3% | NCI-H322M lung 37.5% | A549/ATCC NSCLC 49.5% | 786-0 renal 19.5% | COLO 205 colon 29.3%

COc1ccc(-c2nnc3ccc(N/N=C/c4ccc(C)cc4)nn23)cc1
inactive: NCI-H23 lung 50.7% | NCI-H226 lung 54.6% | NCI-H322M lung 85.3% | HOP-62 NSCLC 70.4% | NCI-H460 lung 51.2% | HOP-92 NSCLC 18.9% | NCI-H522 lung 91% | A549/ATCC NSCLC 33.4% | 786-0 renal 56.9% | COLO 205 colon 79.9%

CNC(=O)c1cccc(NC(=O)c2ccc3c(c2)nnn3/C(C#N)=C/c2ccccn2)c1
inactive: NCI-H322M lung 91.8% | HOP-62 NSCLC 82.7% | NCI-H460 lung 51.5% | A549/ATCC NSCLC 83.2%
active: NCI-H23 lung -39.3% | NCI-H226 lung -97.4% | HOP-92 NSCLC -29.5% | NCI-H522 lung -90% | 786-0 renal -95.9% | COLO 205 colon -86.6%

CC(=O)Nc1cccc(Nc2nccc(N[C@@H](C)c3ccccc3)n2)c1
active: HOP-62 NSCLC 8.72% | NCI-H460 lung 5.42% | NCI-H522 lung -43.4% | COLO 205 colon -3.46%
inactive: NCI-H23 lung 18.2% | NCI-H226 lung 34.7% | NCI-H322M lung 40.6% | HOP-92 NSCLC 45% | A549/ATCC NSCLC 16.4% | 786-0 renal 26.6%

N#Cc1c(-c2ccc(Br)cc2)nc2n[nH]c(-c3ccc(Br)cc3)c2c1-c1ccc(F)cc1
inactive: NCI-H23 lung 92.6% | NCI-H226 lung 87.5% | NCI-H322M lung 90.6% | HOP-62 NSCLC 87.9% | NCI-H460 lung 106% | HOP-92 NSCLC 112% | NCI-H522 lung 94.1% | A549/ATCC NSCLC 99.7% | 786-0 renal 102% | COLO 205 colon 92.1%

O=C(NNc1nc2cc(F)ccc2n2c(C(=O)N3CCN(C4CC4)CC3)ccc12)c1ncccn1
inactive: NCI-H23 lung 38.4% | NCI-H226 lung 11.4% | NCI-H322M lung 29.9% | HOP-62 NSCLC 20% | HOP-92 NSCLC 69.2% | NCI-H522 lung 67.1% | A549/ATCC NSCLC 24.5%
active: NCI-H460 lung 8.44% | 786-0 renal -9.79% | COLO 205 colon 7.77%

O=C(Nc1ccc(C(F)(F)F)cc1)Nc1ccc2oc(=O)ccc2c1
active: NCI-H23 lung 3.56% | HOP-92 NSCLC -5.11% | NCI-H522 lung -10.4% | COLO 205 colon -26.4%
inactive: NCI-H226 lung 26.6% | NCI-H322M lung 41.1% | HOP-62 NSCLC 50.1% | NCI-H460 lung 15.9% | A549/ATCC NSCLC 14.1% | 786-0 renal 53.8%

COc1cc2c(c(OC)c1OC)C(=O)CC(c1cccc(NC(=O)c3cccc([N+](=O)[O-])c3)c1)O2 (stereo not given)
inactive: NCI-H23 lung 38.2% | NCI-H226 lung 38.4% | NCI-H322M lung 63.3% | HOP-62 NSCLC 47.9% | NCI-H460 lung 35.4% | HOP-92 NSCLC 17% | A549/ATCC NSCLC 43.8% | 786-0 renal 59.7% | COLO 205 colon 51.8%
active: NCI-H522 lung -7.5%

C=C1CC[C@@H]2[C@]3(C)COC(c4cn[nH]c4-c4ccccc4)O[C@@H]3CC[C@@]2(C)[C@@H]1C/C=C1/C(=O)OCC1O (stereo not given in full)
inactive: NCI-H322M lung 83.7% | HOP-62 NSCLC 63.8% | NCI-H460 lung 18% | A549/ATCC NSCLC 56.1%
active: NCI-H23 lung -27.2% | NCI-H226 lung -30.6% | HOP-92 NSCLC -12.4% | NCI-H522 lung 1.15% | 786-0 renal -72.8% | COLO 205 colon -10.8%

O=C(c1ccc(OCCN2CCOCC2)cc1)C1[C@H](c2ccc(Cl)cc2)[C@@H](c2ccccc2)NC12C(=O)Nc1ccc(Br)cc12 (stereo not given in full)
active: NCI-H460 lung 6.73% | HOP-92 NSCLC -15.1% | 786-0 renal -4.29% | COLO 205 colon -39.3%
inactive: NCI-H23 lung 26.1% | NCI-H226 lung 44% | NCI-H322M lung 53.8% | HOP-62 NSCLC 60.6% | NCI-H522 lung 10.3% | A549/ATCC NSCLC 17.6%

Cn1cc(-c2nnc(N)nc2-c2c[nH]c3ccccc23)c2cccnc21
inactive: NCI-H23 lung 65.7% | NCI-H226 lung 71.1% | NCI-H322M lung 69.9% | HOP-62 NSCLC 48.1% | NCI-H460 lung 15.2% | HOP-92 NSCLC 87.1% | NCI-H522 lung 21.4% | A549/ATCC NSCLC 46% | 786-0 renal 54.9% | COLO 205 colon 25.9%

Cc1ccc(NCC(=O)Cn2cc(COc3ccc(C=Nc4cnc5ccccc5c4)cc3)nn2)cc1
inactive: NCI-H23 lung 109% | NCI-H226 lung 105% | NCI-H322M lung 103% | HOP-62 NSCLC 102% | NCI-H460 lung 130% | HOP-92 NSCLC 116% | NCI-H522 lung 104% | A549/ATCC NSCLC 103% | 786-0 renal 107% | COLO 205 colon 114%

COc1cc2c(c(OC)c1OC)C(=O)CC(c1cccc(NC(=O)c3cc([N+](=O)[O-])ccc3Cl)c1)O2 (stereo not given)
active: NCI-H522 lung -27.1%
inactive: NCI-H23 lung 20.1% | NCI-H226 lung 25.3% | NCI-H322M lung 55.7% | HOP-62 NSCLC 43% | NCI-H460 lung 30.8% | HOP-92 NSCLC 36.3% | A549/ATCC NSCLC 35.6% | 786-0 renal 25.1% | COLO 205 colon 37.1%

CN(C)CCCNC(=O)c1cc(NC(=O)c2cc(NC(=O)c3ccc(/C=C/c4ccccc4)cc3)cn2C)cn1C
active: HOP-92 NSCLC -1.72% | NCI-H522 lung -16.4%
inactive: NCI-H23 lung 43.9% | NCI-H226 lung 50.3% | NCI-H322M lung 73.4% | HOP-62 NSCLC 74.1% | NCI-H460 lung 19.5% | A549/ATCC NSCLC 35.7% | 786-0 renal 42.3% | COLO 205 colon 32%

CC1(C)CC[C@]2(C(=O)Nc3ccccc3)CC[C@]3(C)C(=CCC4[C@@]5(C)C[C@@H](O)[C@H](O)[C@@](C)(CO)C5CC[C@]43C)C2C1 (stereo not given in full)
inactive: NCI-H23 lung 75.9% | NCI-H226 lung 54.3% | NCI-H322M lung 89.7% | HOP-62 NSCLC 75.3% | NCI-H460 lung 51.4% | HOP-92 NSCLC 39.1% | NCI-H522 lung 41.6% | A549/ATCC NSCLC 39.2% | 786-0 renal 71.1% | COLO 205 colon 31.6%

O=C(N=Nc1c(O)[nH]c2ccc(Cl)cc12)c1ccc2nc(-c3ccccc3)[nH]c2c1
active: NCI-H522 lung 8.85%
inactive: NCI-H23 lung 29.9% | NCI-H226 lung 91.1% | NCI-H322M lung 15.8% | HOP-62 NSCLC 81.3% | NCI-H460 lung 26.3% | HOP-92 NSCLC 77% | A549/ATCC NSCLC 94.3% | 786-0 renal 47.4% | COLO 205 colon 62%

Clc1cccc(-c2ccc(OCCCN3CCN(c4ccncc4)CC3)cc2)c1
active: HOP-62 NSCLC -49.1% | NCI-H460 lung -67.5% | HOP-92 NSCLC -1.12% | NCI-H522 lung -4.23% | A549/ATCC NSCLC -11.9% | 786-0 renal -79.5% | COLO 205 colon -86.1%
inactive: NCI-H23 lung 19.1% | NCI-H226 lung 41.3% | NCI-H322M lung 53.4%

CC(=O)Oc1ccccc1C(=O)[Se]CC(=O)Nc1cccc(C(F)(F)F)c1
active: NCI-H23 lung -50.9% | NCI-H226 lung -39.2% | NCI-H322M lung -16.5% | HOP-62 NSCLC -61.1% | NCI-H460 lung 0.365% | HOP-92 NSCLC -60.3% | NCI-H522 lung -30.4% | A549/ATCC NSCLC -61.3% | 786-0 renal -14.7%
inactive: COLO 205 colon 19.7%
